Reference: PubChem BioAssay (EPA / NIEHS)
Records with an inconclusive call do not appear. The source made the active and inactive calls. How the source made its calls, unless noted: active means hit-call score of the fitted dose curve at least 0.9, where 1 is the maximum; inactive means score below 0.9.

Legend:
[1] = biological target: Ratio of Nucleoli Translocation and Cytoplasm, AR (gene 367) (UniProt P10275); assay: UPITT_HCI_U2OS_AR_TIF2_Nucleoli_Cytoplasm_Ratio_Agonist: University of Pittsburgh U2OS Androgen Receptor-Transcriptional Intermediary Factor 2 (AR-TIF2) Agonism High Content Imaging Assay for Ratio of Nucleoli Translocation and Cytoplasm (AID 2284000; active means hit-call score of the fitted dose curve at least 0.9, where 1 is the maximum;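 further: hits raise the red nucleolar to cytoplasm ratio above vehicle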)
Method in brief: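 Primary screen at 20 uM final (0.2% DMSO), then triplicate confirmation and dose-response from 0.195 to 50 uM final (0.5% DMSO). Cells: U2OS with AR-RFP and TIF2-GFP. Endpoint is the nucleoli/cytoplasm red-fluorescence ratio, gain-of-signal vs DMSO.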

[2] = CCTE_Shafer_MEA_acute_firing_rate_mean: CCTE's Neural Acute Assay for Mean Firing Rate, Shafer Lab (AID 2284009);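 further: analyzed for loss of signal so actives lower firing rate relative to DMSO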
Method in brief: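 Spontaneous spiking of primary rat cortical networks, DIV 13/15, 37 C. Compound 0.03-40 uM, n ≥3 wells; 40 min baseline vs 40 min treated. Endpoint fitted in loss-of-signal direction against DMSO.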

[3] = CCTE_Shafer_MEA_acute_burst_number: CCTE's Neural Acute Assay for Single-Electrode Bursts, Shafer Lab (AID 2284013)
Method in brief: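 Burst totals were derived with adaptive spike detection (8x rms threshold) on filtered signals from rat cortical cultures; change relative to pre-treatment baseline after 40-min compound exposure (0.03-40 uM) was fitted in the negative direction against DMSO.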

[4] = CCTE_Shafer_MEA_acute_burst_duration_mean: CCTE's Neural Acute Assay for Mean Burst Duration, Shafer Lab (AID 2284014);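 further: hits are decreases in mean burst duration relative to DMSO controls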
Method in brief: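 Acute exposure of mature rat cortical networks (DIV 13 or 15) grown on microelectrode arrays to 0.03-40 uM compound. Mean burst duration compared with the 40-min pre-dose baseline over a 40-min post-dose recording at 37 C.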

[5] = CCTE_Shafer_MEA_acute_per_burst_spike_number_mean: CCTE's Neural Acute Assay for Average Number of Spikes Per Burst, Shafer Lab (AID 2284015);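 further: hits are decreases in mean spikes per burst versus baseline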
Method in brief: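 Read-out: percent change in mean spikes per burst, each well's post-exposure 40-min recording versus its own 40-min baseline. Rat cortical cultures, DIV 13 or 15, compounds 0.03-40 uM; DMSO is negative control, loss-of-signal fitting.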

[6] = CCTE_Shafer_MEA_acute_interburst_interval_mean: CCTE's Neural Acute Assay for Mean Interburst Interval, Shafer Lab (AID 2284016);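 further: percent change of mean interburst interval versus each well's own pre-dose baseline; curves fitted for decrease in interburst interval relative to DMSO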
Method in brief: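 Rat cortical cultures, DIV 13/15; 20 min equilibration, 40 min baseline, compound 0.03-40 uM, 40 min re-recording, 37 C. Spikes detected at 8x rms noise (300-5000 Hz band-pass). Endpoint: % change in interburst interval, fitted in loss direction vs DMSO.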

[7] = CCTE_Shafer_MEA_acute_burst_percentage_mean: CCTE's Neural Acute Assay for Percentage of Spikes in a Burst, Shafer Lab (AID 2284017)
Method in brief: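 Rat cortical cultures, DIV 13/15, 37 C. Spikes detected at 8x rms noise (300-5000 Hz band-pass). Burst spikes/total spikes averaged across electrodes per well; % change post- vs pre-treatment (40 min each), loss-of-signal fit vs DMSO.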

[8] = CCTE_Shafer_MEA_acute_burst_percentage_std: CCTE's Neural Acute Assay for Standard Deviation of Burst Percentage, Shafer Lab (AID 2284018);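 further: fitted in the negative direction so actives lower burst percentage SD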
Method in brief: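 Primary rat cortical neurons on 16-electrode MEA wells were recorded 40 min at baseline (DIV 13 or 15), then 40 min after compound (0.03-40 uM), at 37 C. Well value is SD across electrodes of spikes-in-bursts/total spikes; endpoint is percent change, DMSO-referenced.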

[9] = CCTE_Shafer_MEA_acute_per_network_burst_spike_number_std: CCTE's Neural Acute Assay for Standard Deviation of Number of Spikes in a Network Burst, Shafer Lab (AID 2284020);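 further: fitted for decrease in spike-number SD versus DMSO so actives lower it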
Method in brief: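 Acute MEA exposure, rat cortical neurons, 0.03-40 uM. Per-well % change versus own baseline; DMSO as negative control.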

[10] = CCTE_Shafer_MEA_acute_network_burst_percentage: CCTE's Neural Acute Assay for Percentage of Network Bursts, Shafer Lab (AID 2284022);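 further: curves fitted for loss so actives lower network burst percentage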
Method in brief: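 On DIV 13 or 15, at least three wells of rat cortical neurons per compound are dosed at 0.03-40 uM. Spontaneous firing is detected at 8x rms noise for 40 min before and after dosing at 37 C. The percent change in network-burst spike share is reported.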

[11] = CCTE_Shafer_MEA_acute_cross_correlation_area: CCTE's Neural Acute Assay for Area of Cross Correlation, Shafer Lab (AID 2284024);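 further: rat primary cortical neuron networks on 48-well MEA at DIV 13 or 15 with 40 min exposure; area under pooled inter-electrode spike cross-correlation near zero lag as percent change from own baseline; curves fitted for loss of cross-correlation area so actives lower synchrony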
Method in brief: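 Extracellular recordings from cultured rat cortical neurons measure network synchrony as cross-correlation area; each well's post-compound value (0.03-40 uM, 40 min) is compared with its own 40 min baseline to give percent change.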

[12] = CCTE_Shafer_MEA_acute_cross_correlation_HWHM: CCTE's Neural Acute Assay for Cross Correlation at Half Width at Half Maximum, Shafer Lab (AID 2284026);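 further: spontaneous network firing of rat primary cortical neurons on multiwell microelectrode arrays; percent change per well from pre-dose baseline in spike cross-correlogram half width; hits are a decrease in cross-correlogram half width relative to DMSO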
Method in brief: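 Percent change in cross-correlogram half width at half maximum, narrower meaning more synchrony, was derived per well from paired 40-min recordings before and during exposure to 0.03-40 uM compound in rat cortical cultures at 37 C.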

[13] = CCTE_Shafer_MEA_acute_synchrony_index: CCTE's Neural Acute Assay for Synchrony, Shafer Lab (AID 2284027);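 further: network synchrony index of spontaneous spiking in primary rat cortical neurons on MEAs; fitted for loss of signal so actives lower synchrony relative to DMSO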
Method in brief: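 Rat cortical cultures, DIV 13/15; spikes detected at 8x rms noise, 300-5000 Hz band-pass. Compound 0.03-40 uM, ≥3 wells; 40-min pre- and post-exposure recordings, 37 C. Readout: % change in synchrony index; loss-of-signal fit vs DMSO.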

[14] = CCTE_Harrill_HTTr_Viability_MCF7: CCTE's 6-hour Cell Viability Assessment for the High-Throughput Transcriptomics (HTTr) Platform, in MCF-7 cells cultured in DMEM + 10% fetal bovine serum, Harrill Lab (AID 2284010)
Method in brief: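 PI exclusion, high-content imaging; 8-pt dilution series, 6 h exposure; bidirectional fit vs DMSO (neg. ctrl/baseline); gain of signal = loss of membrane integrity.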

[15] = CCTE_Harrill_HTTr_Apoptosis_MCF7: CCTE's 6-hour Apoptosis Assessment for the High-Throughput Transcriptomics (HTTr) Platform, in MCF-7 cells cultured in DMEM + 10% fetal bovine serum, Harrill Lab (AID 2284011)
Method in brief: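 Apoptosis in MCF-7 cells grown in DMEM with 10% fetal bovine serum was scored after a six hour exposure by high content imaging of caspase-3/7 activation (CellEvent Caspase 3/7 Green), with DMSO serving as negative control and baseline.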

[16] = CCTE_Harrill_HTTr_CellCount_MCF7: CCTE's Cell Proliferation Assessment for the High-Throughput Transcriptomics (HTTr) Platform, Harrill Lab (AID 2284012; active means hit-call score of the fitted dose curve at least 0.9, where 1 is the maximum;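 further: count of Hoechst-stained nuclei per well by high-content imaging in MCF-7 cells; cells exposed to compound for six hours; intended direction is loss of nuclei count meaning fewer cells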)
Method in brief: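 Readout: Hoechst nuclear count by high-content imaging. MCF-7, 8-point dilution series, 6 h exposure. Bidirectional fit vs DMSO baseline.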

[17] = biological target: Ratio of Nucleoli Translocation and Cytoplasm, AR (gene 367) (UniProt P10275); assay: UPITT_HCI_U2OS_AR_TIF2_Nucleoli_Cytoplasm_Ratio_Antagonist: University of Pittsburgh U2OS Androgen Receptor-Transcriptional Intermediary Factor 2 (AR-TIF2) Antagonism High Content Imaging Assay for Ratio of Nucleoli Translocation and Cytoplasm (AID 2283999; active means hit-call score of the fitted dose curve at least 0.9, where 1 is the maximum;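 further: antagonists lower the DHT-driven ratio of nucleolar to cytoplasmic red signal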)
Method in brief: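 Read-out is the ratio of nucleolar to cytoplasmic AR-RFP fluorescence, imaged by high-content microscopy in U2OS cells coexpressing TIF2-GFP. Single-point 20 uM screen, triplicate confirmation, then 0.195–50 uM dose response; activity referenced to DHT baseline.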

[18] = biological target: Estrogen receptor (Homo sapiens) (UniProt P03372); assay: CCTE_Deisenroth_AIME_96WELL_LUC_Active: CCTE's 96-well Estrogen Receptor Transactivation Assay with AIME metabolic competence (ERTA luciferase; metabolism positive), Deisenroth Lab (AID 2284023; active means hit-call score of the fitted dose curve at least 0.9, where 1 is the maximum)
Method in brief: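 Metabolism-positive mode: induced rat hepatic S9 in alginate microspheres conditions test solutions (0.002 - 200 uM, 10 points) for 2 hours. VM7Luc4E2 ER luciferase reporter cells then exposed 24 h; positive-direction fit against 17beta-estradiol, n=4 typical.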

[19] = biological target: Estrogen receptor (Homo sapiens) (UniProt P03372); assay: CCTE_Deisenroth_AIME_96WELL_LUC_Inactive: CCTE's 96-well Estrogen Receptor Transactivation Assay without AIME metabolic competence (ERTA luciferase; metabolism negative), Deisenroth Lab (AID 2284025; active means hit-call score of the fitted dose curve at least 0.9, where 1 is the maximum)
Method in brief: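 Metabolism-negative arm: chemicals (0.002–200 uM, 10 points) incubated 2 h with alginate-water microspheres, then medium moved onto VM7Luc4E2 cells for 24 h luciferase read-out. Positive direction vs 17beta-estradiol; n≥4 experiments.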

[20] = CCTE_Deisenroth_AIME_96WELL_CTox_Active: Cytotoxicity Assessment (CTOX) in CCTE's 96-well Estrogen Receptor Transactivation Assay with AIME metabolic competence (metabolism positive), Deisenroth Lab (AID 2284028; active means hit-call score of the fitted dose curve at least 0.9, where 1 is the maximum)
Method in brief: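 Cytotoxicity in VM7Luc4E2 breast cells after 24 h exposure to medium from a 2 h metabolic pre-incubation with induced rat hepatic S9 in alginate microspheres; fluorescent live-cell protease readout, 10-point series 0.002–200 uM, n=4.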

Sequence of Ratio of Nucleoli Translocation and Cytoplasm, AR (gene 367) (P10275 whole entry, looked up): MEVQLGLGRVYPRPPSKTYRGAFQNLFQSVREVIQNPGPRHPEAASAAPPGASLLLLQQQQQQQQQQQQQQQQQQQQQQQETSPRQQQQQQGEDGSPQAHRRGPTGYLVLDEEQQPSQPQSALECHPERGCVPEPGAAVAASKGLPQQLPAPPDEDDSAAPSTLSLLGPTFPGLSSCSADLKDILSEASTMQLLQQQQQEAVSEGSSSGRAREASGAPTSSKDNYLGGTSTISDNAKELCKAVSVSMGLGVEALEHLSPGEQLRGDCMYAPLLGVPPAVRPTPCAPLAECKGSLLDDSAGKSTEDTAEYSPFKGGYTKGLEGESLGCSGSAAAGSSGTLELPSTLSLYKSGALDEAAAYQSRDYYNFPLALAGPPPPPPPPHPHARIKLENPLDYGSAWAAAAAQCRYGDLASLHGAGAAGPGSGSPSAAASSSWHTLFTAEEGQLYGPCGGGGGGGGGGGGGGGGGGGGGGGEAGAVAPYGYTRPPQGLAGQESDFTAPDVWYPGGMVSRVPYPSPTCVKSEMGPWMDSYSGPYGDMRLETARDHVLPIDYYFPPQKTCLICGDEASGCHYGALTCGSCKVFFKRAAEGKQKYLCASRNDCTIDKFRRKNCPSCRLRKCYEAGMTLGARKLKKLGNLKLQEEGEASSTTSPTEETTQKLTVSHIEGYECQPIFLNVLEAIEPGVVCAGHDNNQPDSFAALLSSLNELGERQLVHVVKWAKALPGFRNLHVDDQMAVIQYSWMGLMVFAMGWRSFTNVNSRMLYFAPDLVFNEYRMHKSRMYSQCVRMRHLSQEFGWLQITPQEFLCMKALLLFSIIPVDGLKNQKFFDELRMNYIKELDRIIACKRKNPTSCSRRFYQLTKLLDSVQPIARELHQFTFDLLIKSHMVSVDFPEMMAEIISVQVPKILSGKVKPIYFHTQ
Sequence of Estrogen receptor (Homo sapiens) (P03372 whole entry, looked up): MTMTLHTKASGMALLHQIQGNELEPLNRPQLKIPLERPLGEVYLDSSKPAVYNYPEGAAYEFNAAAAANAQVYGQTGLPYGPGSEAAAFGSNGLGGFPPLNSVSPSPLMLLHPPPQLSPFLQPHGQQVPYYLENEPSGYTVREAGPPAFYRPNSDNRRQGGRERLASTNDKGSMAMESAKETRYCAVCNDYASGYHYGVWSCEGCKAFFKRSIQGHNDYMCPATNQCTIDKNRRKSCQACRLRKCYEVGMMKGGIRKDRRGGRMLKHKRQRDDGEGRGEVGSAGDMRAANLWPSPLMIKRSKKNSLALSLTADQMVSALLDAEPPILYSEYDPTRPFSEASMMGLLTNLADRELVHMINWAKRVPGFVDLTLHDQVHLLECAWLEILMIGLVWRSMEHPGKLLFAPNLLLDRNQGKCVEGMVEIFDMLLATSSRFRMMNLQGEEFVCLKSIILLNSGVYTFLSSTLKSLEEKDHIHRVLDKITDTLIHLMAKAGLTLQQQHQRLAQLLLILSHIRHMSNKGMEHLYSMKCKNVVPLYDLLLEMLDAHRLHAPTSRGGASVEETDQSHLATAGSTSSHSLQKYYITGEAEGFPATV

CCCCCCCCCC(C)=O
outcome [1]: inactive

Nc1nc(N)nc(-c2ccccc2)n1
outcome [2]: inactive | outcome [3]: inactive | outcome [4]: inactive | outcome [5]: inactive | outcome [6]: inactive | outcome [7]: inactive | outcome [8]: inactive | outcome [9]: inactive | outcome [10]: inactive | outcome [11]: inactive | outcome [12]: inactive | outcome [13]: inactive

CCCCC(CC)COC(=O)/C=C/c1ccc(OC)cc1 (centres undefined)
outcome [1]: inactive

C1CNCCN1
outcome [2]: inactive | outcome [14]: inactive | outcome [15]: inactive | outcome [16]: inactive | outcome [3]: inactive | outcome [4]: inactive | outcome [5]: inactive | outcome [6]: inactive | outcome [7]: inactive | outcome [8]: inactive | outcome [9]: inactive | outcome [10]: inactive | outcome [11]: inactive | outcome [12]: inactive | outcome [13]: inactive

Oc1ccc(/C=C/c2cc(O)cc(O)c2)cc1
outcome [17]: inactive | outcome [14]: inactive | outcome [15]: inactive | AC50 [18]: 4.94 µM (active) | AC50 [19]: 15.2 µM (active) | AC50 [20]: 70.2 µM (active)

CC(=O)OCc1ccccc1
outcome [17]: inactive | outcome [1]: inactive | outcome [14]: inactive | outcome [15]: inactive | outcome [16]: inactive

CCCCCCCCCCCCCC(=O)OC(C)C
outcome [17]: inactive | outcome [1]: inactive | outcome [14]: inactive | outcome [15]: inactive
